Laboratory results as given in PubChem BioAssay AID1159580 (chemical genetic matrix, 2015).
The whole screen tested about 5,500 compounds, of which about 2,000 (36%) were called active. Roughly 18% stayed inconclusive and do not appear here. Cut-off read from the data, not from the text of the source: active = normalized growth mostly below about 0.91 (no sharp cut-off); inconclusive = no clear call, values can overlap the other calls; inactive = mostly above about 0.92. The list shows a part of the results.

Assay: chemical genetic growth profiling, strain panel (AID 1159580);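 note: tested at 20 µM; growth read once vehicle control cultures reached saturation at 30 °C; 1 = growth at the plate median or of vehicle wells; lower values mean less growth of the strain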
Conditions: growth OD
[1] = S. cerevisiae deletion strains, locus YAL013W, strain DEP1, active compounds read low
[2] = S. cerevisiae deletion strains, locus YBR229C, strain ROT2, active compounds read low
[3] = S. cerevisiae deletion strains, locus YDL101C, strain DUN1, active compounds read low
[4] = S. cerevisiae deletion strains, locus YDL134C, strain PPH21, active compounds read low
[5] = S. cerevisiae deletion strains, locus YDR150W, strain NUM1, active compounds read low
[6] = S. cerevisiae deletion strains, locus YEL061C, strain CIN8, active compounds read low
[7] = S. cerevisiae deletion strains, locus YGR078C, strain PAC10, active compounds read low
[8] = S. cerevisiae deletion strains, locus YHR030C, strain SLT2, active compounds read low
[9] = S. cerevisiae deletion strains, locus YHR087W, strain rtc3, active compounds read low
[10] = S. cerevisiae deletion strains, locus YJR043C, strain POL32, active compounds read low
[11] = S. cerevisiae deletion strains, locus YJR075W, strain HOC1, active compounds read low
[12] = S. cerevisiae deletion strains, locus YLR039C, strain RIC1, active compounds read low
[13] = S. cerevisiae deletion strains, locus YLR058C, strain SHM2 (second series), active compounds read low
[14] = S. cerevisiae deletion strains, locus YLR085C, strain ARP6, active compounds read low
[15] = S. cerevisiae deletion strains, locus YLR262C, strain YPT6, active compounds read low
[16] = S. cerevisiae deletion strains, locus YML094W, strain GIM5, active compounds read low
[17] = S. cerevisiae deletion strains, locus YMR219W, strain ESC1, active compounds read low
[18] = S. cerevisiae deletion strains, locus YMR263W, strain SAP30, active compounds read low
[19] = S. cerevisiae deletion strains, locus YNL153C, strain GIM3, active compounds read low
[20] = S. cerevisiae deletion strains, locus YNL298W, strain CLA4 (second series), active compounds read low
[21] = S. cerevisiae deletion strains, locus YNL322C, strain KRE1, active compounds read low
[22] = S. cerevisiae deletion strains, locus YNR030W, strain Alg12, active compounds read low
[23] = S. cerevisiae deletion strains, locus YPL055C, strain LGE1, active compounds read low
[24] = S. cerevisiae deletion strains, locus YPL241C, strain CIN2, active compounds read low
[25] = S. cerevisiae deletion strains, locus YPR135W, strain CTF4, active compounds read low

Measured: normalized growth

COC(=O)c1ccccc1CSc1nccc(C(F)(F)F)n1
active: [4] 0.86 | [8] 0.671 | [11] 0.882 | [12] 0.743 | [14] 0.661 | [15] 0.752 | [22] 0.861
inactive: [1] 0.963 | [2] 0.938 | S. cerevisiae deletion strains, locus YCL061C, strain MRC1, active compounds read low 0.956 | [3] 0.978 | [5] 0.939 | [6] 0.917 | [7] 0.927 | S. cerevisiae deletion strains, locus YGR229C, strain SMI1, active compounds read low 0.969 | [9] 0.913 | [10] 0.957 | S. cerevisiae deletion strains, locus YKL190W, strain CNB1, active compounds read low 0.931 | [13] 0.959 | [16] 0.946 | [17] 0.969 | [18] 0.975 | [19] 0.952 | [20] 0.895 | [21] 0.962 | [23] 0.849 | [24] 0.859 | [25] 0.657 | S. cerevisiae strains, strain wild type, active compounds read low 0.926

CCOC(=O)c1cnc2c(c(C)nn2C)c1Sc1nnc(SC)s1
active: S. cerevisiae deletion strains, locus YAR019C, strain CDC15, active compounds read low 0.847 | S. cerevisiae deletion strains, locus YBL105C, strain PKC1, active compounds read low 0.872 | S. cerevisiae deletion strains, locus YBR135W, strain CKS1, active compounds read low 0.874 | S. cerevisiae deletion strains, locus YBR136W, strain MEC1, active compounds read low 0.867 | S. cerevisiae deletion strains, locus YBR160W, strain CDC28, active compounds read low 0.876 | S. cerevisiae deletion strains, locus YDL017W, strain CDC7, active compounds read low 0.875 | S. cerevisiae deletion strains, locus YDL028C, strain MPS1, active compounds read low 0.882 | [3] 0.911 | S. cerevisiae deletion strains, locus YDL132W, strain cdc53, active compounds read low 0.841 | S. cerevisiae deletion strains, locus YDR052C, strain DBF4, active compounds read low 0.89 | S. cerevisiae deletion strains, locus YDR054C, strain cdc34, active compounds read low 0.779 | S. cerevisiae deletion strains, locus YDR226W, strain ADK1, active compounds read low 0.871 | S. cerevisiae deletion strains, locus YER123W, strain YCK3, active compounds read low 0.615 | S. cerevisiae deletion strains, locus YER133W, strain GLC7, active compounds read low 0.657 | S. cerevisiae deletion strains, locus YFL009W, strain cdc4, active compounds read low 0.851 | S. cerevisiae deletion strains, locus YFL029C, strain CAK1, active compounds read low 0.845 | S. cerevisiae deletion strains, locus YFR003C, strain YPI1, active compounds read low 0.887 | S. cerevisiae deletion strains, locus YFR019W, strain FAB1, active compounds read low 0.73 | S. cerevisiae deletion strains, locus YFR028C, strain CDC14, active compounds read low 0.891 | S. cerevisiae deletion strains, locus YGR092W, strain DBF2, active compounds read low 0.431 | [8] 0.565 | S. cerevisiae deletion strains, locus YIL147C, strain SLN1, active compounds read low 0.857 | S. cerevisiae deletion strains, locus YJR016C, strain ILV3, active compounds read low 0.859 | S. cerevisiae deletion strains, locus YJR066W, strain TOR1 (second series), active compounds read low 0.497 | S. cerevisiae deletion strains, locus YKL193C, strain SDS22, active compounds read low 0.859 | S. cerevisiae deletion strains, locus YKL203C, strain TOR2, active compounds read low 0.683 | S. cerevisiae deletion strains, locus YLR113W, strain HOG1, active compounds read low 0.505 | S. cerevisiae deletion strains, locus YLR403W, strain SFP1, active compounds read low 0.549 | S. cerevisiae deletion strains, locus YMR001C, strain CDC5, active compounds read low 0.855 | S. cerevisiae deletion strains, locus YMR277W, strain FCP1, active compounds read low 0.852 | S. cerevisiae deletion strains, locus YNL006W, strain LST8, active compounds read low 0.881 | S. cerevisiae deletion strains, locus YNL161W, strain CBK1, active compounds read low 0.88 | S. cerevisiae deletion strains, locus YNL207W, strain RIO2, active compounds read low 0.844 | S. cerevisiae deletion strains, locus YNL222W, strain SSU72, active compounds read low 0.867 | S. cerevisiae deletion strains, locus YNL307C, strain MCK1 (second series), active compounds read low 0.596 | S. cerevisiae deletion strains, locus YOL078W, strain AVO1, active compounds read low 0.859 | S. cerevisiae deletion strains, locus YOR329C, strain SCD5, active compounds read low 0.872 | S. cerevisiae deletion strains, locus YPL153C, strain RAD53, active compounds read low 0.62 | S. cerevisiae deletion strains, locus YPL209C, strain IPL1, active compounds read low 0.886 | S. cerevisiae deletion strains, locus YPL256C, strain CLN2, active compounds read low 0.789 | S. cerevisiae deletion strains, locus YPR025C, strain CCL1, active compounds read low 0.879 | S. cerevisiae deletion strains, strain TSCII, active compounds read low 0.846
inactive: S. cerevisiae deletion strains, locus YDL108W, strain KIN28, active compounds read low 0.899 | S. cerevisiae deletion strains, locus YDL214C, strain PRR2, active compounds read low 0.796 | S. cerevisiae deletion strains, locus YDR477W, strain SNF1, active compounds read low 0.719 | S. cerevisiae deletion strains, locus YGR040W, strain KSS1, active compounds read low 0.742 | S. cerevisiae deletion strains, locus YGR052W, strain FMP48, active compounds read low 0.847 | S. cerevisiae deletion strains, locus YHR079C, strain IRE1, active compounds read low 0.649 | S. cerevisiae deletion strains, locus YHR082C, strain KSP1, active compounds read low 0.779 | S. cerevisiae deletion strains, locus YHR205W, strain SCH9, active compounds read low 0.744 | S. cerevisiae deletion strains, locus YJL095W, strain BCK1, active compounds read low 0.69 | S. cerevisiae deletion strains, locus YJL128C, strain PBS2, active compounds read low 0.945 | S. cerevisiae deletion strains, locus YJL157C, strain FAR1, active compounds read low 0.739 | S. cerevisiae deletion strains, locus YJR066W, strain TOR1, active compounds read low 0.644 | S. cerevisiae deletion strains, locus YKL048C, strain ELM1, active compounds read low 0.902 | S. cerevisiae deletion strains, locus YKL067W, strain YNK1, active compounds read low 0.821 | S. cerevisiae deletion strains, locus YKL101W, strain HSL1, active compounds read low 0.865 | S. cerevisiae deletion strains, locus YLR133W, strain CKI1, active compounds read low 0.808 | S. cerevisiae deletion strains, locus YML070W, strain DAK1, active compounds read low 0.759 | S. cerevisiae deletion strains, locus YMR205C, strain PFK2 (second series), active compounds read low 0.859 | S. cerevisiae deletion strains, locus YNL020C, strain ARK1, active compounds read low 0.802 | S. cerevisiae deletion strains, locus YNL183C, strain NPR1, active compounds read low 0.715 | S. cerevisiae deletion strains, locus YOL136C, strain PFK27, active compounds read low 0.714 | S. cerevisiae deletion strains, locus YOR061W, strain CKA2, active compounds read low 0.813 | S. cerevisiae deletion strains, locus YOR119C, strain RIO1, active compounds read low 0.77 | S. cerevisiae deletion strains, locus YOR231W, strain MKK1, active compounds read low 0.701 | S. cerevisiae deletion strains, locus YPL031C, strain PHO85, active compounds read low 0.67 | S. cerevisiae deletion strains, locus YPL204W, strain HRR25, active compounds read low 0.667 | S. cerevisiae deletion strains, locus YPR106W, strain ISR1, active compounds read low 0.934 | S. cerevisiae deletion strains, locus YPR111W, strain DBF20, active compounds read low 0.928 | S. cerevisiae deletion strains, strain NNK1, active compounds read low 0.917

CCOC(=O)c1cnc2nc(SC)nn2c1N
inactive: [1] 0.997 | [2] 1 | [3] 0.955 | [4] 0.995 | [5] 0.968 | [6] 1 | [7] 0.971 | [8] 0.855 | [9] 0.994 | [10] 0.935 | [11] 0.984 | [12] 1.03 | [13] 0.994 | [14] 0.88 | [15] 1.01 | [16] 0.942 | [17] 0.993 | [18] 0.983 | S. cerevisiae deletion strains, locus YMR307W, strain GAS1, active compounds read low 0.909 | S. cerevisiae deletion strains, locus YNL128W, strain TEP1, active compounds read low 0.988 | [19] 0.956 | [20] 0.968 | [21] 0.998 | [22] 0.982 | [23] 0.942 | [24] 0.982 | [25] 0.894
